Experimental data reported in the supplement of paper PMC8728848.
Only a selection was taken, and the strongest signals are over-represented in it overall.

Key:
Assay in all cases: glycan array binding signal (z-score within array); higher = stronger binding
Conditions in all cases: glycan notation: IUPAC condensed, linker removed
[1] = molecular target: Fuc(a1-2)Gal(b1-3)GalNAc(a1-3)[Fuc(a1-2)]Gal(b1-4)GlcNAc
Summary of the method: (§1)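 Arrays were curated from the Consortium for Functional Glycomics database, 3228 in total, and kept only where the protein sequence was available. Binding is expressed as a within-array Z-score. This score was averaged across arrays of the same protein sequence at different concentrations or buffers and across linkers, and negative values can be read as non-binding.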

[2] = molecular target: Fuc(a1-2)Gal(b1-3)GlcNAc(b1-2)Man(a1-3)[Fuc(a1-2)Gal(b1-3)GlcNAc(b1-2)Man(a1-6)]Man(b1-4)GlcNAc(b1-4)[Fuc(a1-6)]GlcNAc
Summary of the method: as §1

[3] = molecular target: Fuc(a1-2)Gal(b1-3)GlcNAc(b1-3)Gal(b1-4)Glc
Summary of the method: as §1

Fuc(a1-2)Gal(b1-4)Glc = molecular target: Fuc(a1-2)Gal(b1-4)Glc
Summary of the method: as §1

[4] = molecular target: Fuc(a1-2)Gal3S(b1-4)GlcNAc
Summary of the method: as §1

[5] = molecular target: Fuc(a1-2)Gal6S(b1-4)Glc6S
Summary of the method: as §1

[6] = molecular target: Fuc(a1-2)[GalNAc(a1-4)]Gal(b1-4)GlcNAc
Summary of the method: as §1

[7] = molecular target: Fuc(a1-3)[Gal(b1-4)]GlcNAc
Summary of the method: as §1

Gal(a1-3)Gal(b1-3)GlcNAc = molecular target: Gal(a1-3)Gal(b1-3)GlcNAc
Summary of the method: as §1

[8] = molecular target: Gal(a1-3)Gal(b1-3)[Fuc(a1-4)]GlcNAc(b1-2)Man(a1-3)[Gal(a1-3)Gal(b1-3)[Fuc(a1-4)]GlcNAc(b1-2)Man(a1-6)]Man(b1-4)GlcNAc(b1-4)GlcNAc
Summary of the method: as §1

Gal(a1-4)Gal(b1-4)Glc = molecular target: Gal(a1-4)Gal(b1-4)Glc
Summary of the method: as §1

[9] = molecular target: Gal(b1-3)GlcNAc(b1-2)[Gal(b1-3)GlcNAc(b1-6)]Man(a1-6)[Gal(b1-3)GlcNAc(b1-2)Man(a1-3)]Man(b1-4)GlcNAc(b1-4)GlcNAc
Summary of the method: as §1

[10] = molecular target: Gal(b1-3)GlcNAc(b1-3)Gal(b1-3)GlcNAc
Summary of the method: as §1

[11] = molecular target: Gal(b1-3)GlcNAc(b1-3)Gal(b1-4)GlcNAc(b1-3)Gal(b1-4)GlcNAc(b1-2)[Gal(b1-3)GlcNAc(b1-3)Gal(b1-4)GlcNAc(b1-3)Gal(b1-4)GlcNAc(b1-6)]Man(a1-6)[Gal(b1-3)GlcNAc(b1-3)Gal(b1-4)GlcNAc(b1-3)Gal(b1-4)GlcNAc(b1-2)Man(a1-3)]Man(b1-4)GlcNAc(b1-4)[Fuc(a1-6)]GlcNAc
Summary of the method: as §1

[12] = molecular target: Gal(b1-3)[Fuc(a1-4)]GlcNAc(b1-3)Gal(b1-4)GlcNAc
Summary of the method: as §1

[13] = molecular target: Gal(b1-3)[Neu5Ac(a2-6)]GlcNAc(b1-4)Gal(b1-4)Glc
Summary of the method: as §1

[14] = molecular target: Gal(b1-3)[Neu5Ac(b2-6)]GalNAc
Summary of the method: as §1

[15] = molecular target: Gal(b1-4)GalNAc(b1-3)[Fuc(a1-2)]Gal(b1-4)GlcNAc
Summary of the method: as §1

[16] = molecular target: Gal(b1-4)GlcNAc(a1-6)Gal(b1-4)GlcNAc
Summary of the method: as §1

Gal(b1-4)GlcNAc(b1-2)Man = molecular target: Gal(b1-4)GlcNAc(b1-2)Man
Summary of the method: as §1

[17] = molecular target: Gal(b1-4)GlcNAc(b1-2)[Gal(b1-4)GlcNAc(b1-4)]Man(a1-3)[Gal(b1-4)GlcNAc(b1-2)Man(a1-6)]Man(b1-4)GlcNAc(b1-4)GlcNAc
Summary of the method: as §1

[18] = molecular target: Gal(b1-4)GlcNAc(b1-2)[Gal(b1-4)GlcNAc(b1-4)]Man(a1-3)[GlcNAc(b1-4)][Gal(b1-4)GlcNAc(b1-2)[Gal(b1-4)GlcNAc(b1-6)]Man(a1-6)]Man(b1-4)GlcNAc(b1-4)GlcNAc
Summary of the method: as §1

[19] = molecular target: Gal(b1-4)GlcNAc(b1-2)[Gal(b1-4)GlcNAc(b1-6)]Man(a1-6)[Gal(b1-4)GlcNAc(b1-2)Man(a1-3)]Man(b1-4)GlcNAc(b1-4)GlcNAc
Summary of the method: as §1

[20] = molecular target: Gal(b1-4)GlcNAc(b1-2)[Gal(b1-4)GlcNAc(b1-6)]Man(a1-6)[Gal(b1-4)GlcNAc(b1-2)Man(a1-3)]Man(b1-4)GlcNAc(b1-4)[Fuc(a1-6)]GlcNAc
Summary of the method: as §1

[21] = molecular target: Gal(b1-4)GlcNAc(b1-2)[Gal(b1-4)GlcNAc(b1-6)]Man(a1-6)[GlcNAc(b1-4)][Gal(b1-4)GlcNAc(b1-2)[Gal(b1-4)GlcNAc(b1-4)]Man(a1-3)]Man(b1-4)GlcNAc(b1-4)[Fuc(a1-6)]GlcNAc
Summary of the method: as §1

[22] = molecular target: Gal(b1-4)GlcNAc(b1-3)Gal(b1-4)GlcNAc(b1-2)[Gal(b1-4)GlcNAc(b1-3)Gal(b1-4)GlcNAc(b1-6)]Man(a1-6)[Gal(b1-4)GlcNAc(b1-3)Gal(b1-4)GlcNAc(b1-2)Man(a1-3)]Man(b1-4)GlcNAc(b1-4)[Fuc(a1-6)]GlcNAc
Summary of the method: as §1

[23] = molecular target: Gal(b1-4)GlcNAc(b1-3)Gal(b1-4)GlcNAc(b1-3)Gal(b1-4)GlcNAc(b1-2)Man(a1-3)[Gal(b1-4)GlcNAc(b1-3)Gal(b1-4)GlcNAc(b1-3)Gal(b1-4)GlcNAc(b1-2)Man(a1-6)]Man(b1-4)GlcNAc(b1-4)[Fuc(a1-6)]GlcNAc
Summary of the method: as §1

[24] = molecular target: Gal(b1-4)GlcNAc(b1-3)Gal(b1-4)GlcNAc(b1-3)Gal(b1-4)GlcNAc(b1-2)[Gal(b1-4)GlcNAc(b1-3)Gal(b1-4)GlcNAc(b1-3)Gal(b1-4)GlcNAc(b1-6)]Man(a1-6)[Gal(b1-4)GlcNAc(b1-3)Gal(b1-4)GlcNAc(b1-3)Gal(b1-4)GlcNAc(b1-2)Man(a1-3)]Man(b1-4)GlcNAc(b1-4)[Fuc(a1-6)]GlcNAc
Summary of the method: as §1

[25] = molecular target: Gal(b1-4)GlcNAc(b1-3)Gal(b1-4)GlcNAc(b1-3)Gal(b1-4)GlcNAc(b1-3)Gal(b1-4)GlcNAc(b1-2)Man(a1-3)[Gal(b1-4)GlcNAc(b1-3)Gal(b1-4)GlcNAc(b1-3)Gal(b1-4)GlcNAc(b1-3)Gal(b1-4)GlcNAc(b1-2)Man(a1-6)]Man(b1-4)GlcNAc(b1-4)[Fuc(a1-6)]GlcNAc
Summary of the method: as §1

[26] = molecular target: Gal(b1-4)GlcNAc(b1-3)Gal(b1-4)GlcNAc(b1-3)Gal(b1-4)GlcNAc(b1-3)Gal(b1-4)GlcNAc(b1-2)[Gal(b1-4)GlcNAc(b1-3)Gal(b1-4)GlcNAc(b1-3)Gal(b1-4)GlcNAc(b1-3)Gal(b1-4)GlcNAc(b1-6)]Man(a1-6)[Gal(b1-4)GlcNAc(b1-3)Gal(b1-4)GlcNAc(b1-3)Gal(b1-4)GlcNAc(b1-3)Gal(b1-4)GlcNAc(b1-2)Man(a1-3)]Man(b1-4)GlcNAc(b1-4)[Fuc(a1-6)]GlcNAc
Summary of the method: as §1

B1: Threefoil (Haloarcula marismortui) (protein)
chain: GSSHHHHHHHHHHSSGLVPRGSHMGDGYYKLVARHSGKALDVENASTSDGANVIQYSYSGGDNQQWRLVDLGDGYYKLVARHSGKALDVENASTSDGANVIQYSYSGGDNQQWRLVDLGDGYYKLVARHSGKALDVENASTSDGANVIQYSYSGGDNQQWRLVDL
glycan array binding signal (z-score) [1]: -0.165 | glycan array binding signal (z-score) [2]: 0.056 | glycan array binding signal (z-score) [3]: -0.192 | glycan array binding signal (z-score) (Fuc(a1-2)Gal(b1-4)Glc): -0.107 | glycan array binding signal (z-score) [4]: -0.199 | glycan array binding signal (z-score) [5]: -0.153 | glycan array binding signal (z-score) [6]: -0.341 | glycan array binding signal (z-score) [7]: -0.151 | glycan array binding signal (z-score) (Gal(a1-3)Gal(b1-3)GlcNAc): -0.298 | glycan array binding signal (z-score) [8]: -0.217 | glycan array binding signal (z-score) (Gal(a1-4)Gal(b1-4)Glc): 0.139 | glycan array binding signal (z-score) [9]: 0.155 | glycan array binding signal (z-score) [10]: -0.266 | glycan array binding signal (z-score) [11]: 0.426 | glycan array binding signal (z-score) [12]: 0.307 | glycan array binding signal (z-score) [13]: -0.13 | glycan array binding signal (z-score) [14]: -0.229 | glycan array binding signal (z-score) [15]: -0.231 | glycan array binding signal (z-score) [16]: 0.067 | glycan array binding signal (z-score) (Gal(b1-4)GlcNAc(b1-2)Man): -0.105 | glycan array binding signal (z-score) [17]: 3.48 | glycan array binding signal (z-score) [18]: 8.13 | glycan array binding signal (z-score) [19]: 0.527 | glycan array binding signal (z-score) [20]: 3.39 | glycan array binding signal (z-score) [21]: 6.8 | glycan array binding signal (z-score) [22]: 6.34 | glycan array binding signal (z-score) [23]: 6.67 | glycan array binding signal (z-score) [24]: 9.87 | glycan array binding signal (z-score) [25]: 3.74 | glycan array binding signal (z-score) [26]: 7.31
